About 83,000 compounds went through this panel and 20% of them were active in at least one assay; those are over-represented in the sample as a whole.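 Testing used 96-well plates and a 48-hour single-concentration exposure. Example: -40 means 40% of the starting cells died.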 Values without a mark were called inactive. The source made the active and inactive calls. How the source made its calls: active means growth percent below 10; inactive means the rest.

Some test systems named below: RPMI-8226 leukemia; OVCAR-8 ovarian; OVCAR-5 ovarian; OVCAR-4 ovarian; SK-OV-3 ovarian; IGROV1 ovarian; OVCAR-3 ovarian; HS 578T breast; NCI/ADR-RES ovarian; T-47D breast.
Assay in all cases: NCI-60 one-dose screen, 48 h (100 = growth as untreated, 0 = no growth, -100 = all killed)
Holding throughout (settings): 10 µM

As for `Cc1cc(=O)n2nnc3c4ccccc4ccc3n12`, the growth is 8.01% (active) in the assay with RPMI-8226 leukemia; 27.3% in the assay on OVCAR-8 ovarian; 88.5% with OVCAR-5 ovarian; 49.3% with OVCAR-4 ovarian; 53.6% in the assay on SK-OV-3 ovarian; 61.8% with IGROV1 ovarian. The growth is 40.4% in the assay on OVCAR-3 ovarian, 104% with HS 578T breast, 68.4% with NCI/ADR-RES ovarian and 47.6% with T-47D breast.

Take `N=C(N)c1ccc(-c2ccc(-c3cccs3)s2)cc1`: the growth in the assay on RPMI-8226 leukemia was -30.9% (active); with OVCAR-8 ovarian, -14% (active); with OVCAR-5 ovarian, 67%; in the assay on OVCAR-4 ovarian, -19.8% (active); in the assay with SK-OV-3 ovarian, 65.9%; in the assay on IGROV1 ovarian it was 94.9%. In addition, the growth was 36.7% in the assay with OVCAR-3 ovarian, 104% in the assay on HS 578T breast, 56.1% in the assay on NCI/ADR-RES ovarian and 55.1% in the assay on T-47D breast.

In the case of `COc1ccc(-c2nn(-c3cccc(NC(=O)Nc4cccc(C(F)(F)F)c4)c3)cc2-c2ccncc2)cc1Cl`, the growth in the assay on RPMI-8226 leukemia was -11% (active); in the assay on OVCAR-8 ovarian, -4.63% (active); in the assay on OVCAR-5 ovarian, 56.1%; with OVCAR-4 ovarian, 18.1%; in the assay with SK-OV-3 ovarian, 20.4%; in the assay on IGROV1 ovarian, 14.5%. Moreover, the growth with OVCAR-3 ovarian was 3.89% (active); in the assay on HS 578T breast, 32.5%; in the assay with NCI/ADR-RES ovarian, 0.659% (active); in the assay with T-47D breast, -6.95% (active).

In the case of `CC(=O)c1nc2ccccc2n1CCNC(N)=O`, the growth in the assay on RPMI-8226 leukemia was 32%; in the assay on OVCAR-8 ovarian it was 85.1%; in the assay with OVCAR-5 ovarian, 97.5%; in the assay on OVCAR-4 ovarian, 93.1%; in the assay on SK-OV-3 ovarian, 91.5%; in the assay on IGROV1 ovarian it was 88.9%. Moreover, the growth in the assay with OVCAR-3 ovarian was 82.7%; in the assay with HS 578T breast, 68.9%; with NCI/ADR-RES ovarian, 101%; with T-47D breast, 67.8%.

As for `C#Cc1ccc(-n2c(/C=C/c3ccc4ccccc4c3)nc3ncccc3c2=O)cc1`, the growth was -8.86% (active) with RPMI-8226 leukemia; 38.5% in the assay on OVCAR-8 ovarian; 105% in the assay with OVCAR-5 ovarian; -3.79% (active) in the assay on OVCAR-4 ovarian; 68.9% in the assay with SK-OV-3 ovarian; 52.7% in the assay on IGROV1 ovarian. The growth in the assay on OVCAR-3 ovarian was 17%; with HS 578T breast, 72.8%; in the assay on NCI/ADR-RES ovarian, 42.5%; in the assay with T-47D breast, 42.7%.

On to `Cc1cccc(C)c1NC(=O)c1sc2nc3c(cc2c1N)C(=O)CCC3`, for which the growth in the assay on RPMI-8226 leukemia is 96%; with OVCAR-8 ovarian it was 97.9%; in the assay with OVCAR-5 ovarian, 97.6%; in the assay on OVCAR-4 ovarian it was 101%; with SK-OV-3 ovarian, 22.5%; with IGROV1 ovarian, 89.4%. For the same compound, the growth in the assay with OVCAR-3 ovarian was 100%; in the assay on HS 578T breast, 93.2%; with NCI/ADR-RES ovarian it was 87.6%; with T-47D breast, 92.8%.

On to `COc1cc(-c2cc(/C=C/C(=O)c3ccc(F)c(F)c3)[nH]n2)cc(OC)c1OC`, for which the growth was 22.6% in the assay on RPMI-8226 leukemia; 58.1% in the assay with OVCAR-8 ovarian; 76% in the assay with OVCAR-5 ovarian; 40.1% in the assay on OVCAR-4 ovarian; 90% in the assay with SK-OV-3 ovarian; 73.1% with IGROV1 ovarian. In addition, the growth with OVCAR-3 ovarian is 49.6%; in the assay on HS 578T breast, 61.3%; with NCI/ADR-RES ovarian it was 63.5%; in the assay with T-47D breast it was 53.6%.

As to `CC12O[C@H](C[C@@H](OC(=O)c3ccccc3)[C@H]1O)n1c3ccccc3c3c4c(c5c6ccccc6n2c5c31)C(=O)NC4=O`, the growth in the assay with RPMI-8226 leukemia is 54.6%; in the assay on OVCAR-8 ovarian, 86.5%; in the assay on OVCAR-5 ovarian, 59.3%; in the assay with OVCAR-4 ovarian, 84.5%; in the assay with SK-OV-3 ovarian, 12.6%; in the assay with IGROV1 ovarian it was 62%. In addition, the growth is 103% with OVCAR-3 ovarian, 69.3% with HS 578T breast, 77.8% in the assay on NCI/ADR-RES ovarian and 59.3% in the assay on T-47D breast.

As to `COc1cc(Cl)cc(-c2nn(-c3cccc(NC(=O)c4ccc(N5CCOCC5)c(C(F)(F)F)c4)c3)cc2-c2ccncc2)c1`, the growth is 25.2% in the assay with RPMI-8226 leukemia; 42.1% with OVCAR-8 ovarian; 78.4% in the assay on OVCAR-5 ovarian; 67.9% with OVCAR-4 ovarian; 75.7% with SK-OV-3 ovarian; 96.5% in the assay with IGROV1 ovarian. Besides, the growth in the assay with OVCAR-3 ovarian is 69.4%; in the assay with HS 578T breast, 40.7%; in the assay with NCI/ADR-RES ovarian, 46.1%; in the assay on T-47D breast it was 49.2%.

With `COc1cc(Nc2ccnc(NCCCNc3ccnc4cc(Cl)ccc34)n2)cc(OC)c1`, the growth is -45.3% (active) with RPMI-8226 leukemia; 3.57% (active) in the assay on OVCAR-8 ovarian; 44.7% in the assay on OVCAR-5 ovarian; 2.29% (active) in the assay with OVCAR-4 ovarian; 14.7% in the assay on SK-OV-3 ovarian; 27.2% in the assay on IGROV1 ovarian. Also, the growth in the assay on OVCAR-3 ovarian was -58.3% (active); with HS 578T breast it was -53.1% (active); with NCI/ADR-RES ovarian, 50.7%; with T-47D breast it was -63.1% (active).

`CN(C)CC(O)c1ccc2cc(Br)c3ccccc3c2c1` (stereo not given): the growth with RPMI-8226 leukemia is 56.1%; in the assay with OVCAR-8 ovarian it was 79.7%; in the assay with OVCAR-5 ovarian, 68.4%; with OVCAR-4 ovarian, 84.9%; in the assay on SK-OV-3 ovarian it was 95.4%; with IGROV1 ovarian, 22.5%. Also, the growth is 81% with OVCAR-3 ovarian, 74.9% with HS 578T breast, 59.7% in the assay on NCI/ADR-RES ovarian and 69.4% in the assay with T-47D breast.

For the compound `COc1ccc(-c2nn(-c3cccc(NC(=O)Nc4ccccc4)c3)cc2-c2ccncc2)cc1Cl`, the growth was -35.3% (active) in the assay with RPMI-8226 leukemia; 0.341% (active) in the assay with OVCAR-8 ovarian; 35.5% with OVCAR-5 ovarian; 41.4% with OVCAR-4 ovarian; 80.5% in the assay with SK-OV-3 ovarian; 33.3% in the assay on IGROV1 ovarian. The growth in the assay with OVCAR-3 ovarian was 39.4%; in the assay on HS 578T breast, 31.9%; in the assay with NCI/ADR-RES ovarian it was 22.4%; in the assay with T-47D breast, 30.9%.
